Source: PubChem BioAssay (Tox21)
Several values for one entry are separate records, joined by “and”; a condition that tells them apart may be missing. Equal values may be shown once. Results filed as inconclusive are left out. Where a call stands in place of a potency, no number is given. Activity calls are given as the source filed them. Unless noted, calls follow the shape of the dose curve; as a rule, active = well fitted curve in the direction sought with a large enough effect in the repeat runs; inconclusive = weak or mixed curves; inactive = no such curve, though single readings can be large; an effect the other way counts as inactive or inconclusive.

Key:
[1] = qHTS assay to identify small molecule agonists of the vitamin D receptor (VDR) signaling pathway - cell viability counter screen (AID 743224); also: nearly all actives have a fitted effect of over 50% in size; also: potency is read from the fitted curve at half-maximal effect
Procedure, shortened: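 Plated VDR-bla cells (4 h, 37C) received compound, incubated 16 h, then LiveBLAzer substrate 2 h RT; CellTiter-Glo added afterwards, luminescence read at 30 min.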

[2] = qHTS assay to identify small molecule antagonists of the vitamin D receptor (VDR) signaling pathway - cell viability counter screen (AID 743225); also: nearly all actives have a fitted effect of over 50% in size; also: potency is read from the fitted curve at half-maximal effect
Procedure, shortened: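 Parallel cytotoxicity test: VDR-UAS-bla HEK 293T, 3 nM (final) 1-alpha,25-dihydroxyvitamin D3 with test compound, 16 h, 37C. Endpoint is CellTiter-Glo luminescence in the same wells.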

[3] = qHTS assay to identify small molecule agonists of the NFkB signaling pathway - cell viability counter screen (AID 1159515; calls by dose curve; also: nearly all actives have a fitted effect of over 55% in size)
Procedure, shortened: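 Using the same wells as the NFkB reporter read, ME-180 NFkB-bla cells given compounds for 5 hr were assessed for viability via CellTiter-Glo, with luminescence taken after a 30 min room-temperature incubation.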

[4] = qHTS assay to identify small molecule agonists of the endoplasmic reticulum stress response signaling pathway (AID 1159516; active = well fitted activation curve with a large enough effect in the signal ratio in the repeat runs, not every such curve was filed as active; the % refers to the signal ratio)
Procedure, shortened: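 An ESRE-bla HeLa cell assay: compounds were pin-transferred from DMSO onto overnight-plated cells and left 5 hr at 37 C. Substrate was then loaded for 2 hr at room temperature before reading fluorescence at 460 nm and 530 nm.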

[5] = qHTS assay to identify small molecule agonists of the endoplasmic reticulum stress response signaling pathway - cell viability counter screen (AID 1159517; calls by dose curve;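 also: HeLa cells carrying an ER stress response element beta-lactamase reporter; nearly all actives have a fitted effect of over 50% in size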)
Procedure, shortened: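 Counter-screen wells were identical to the reporter wells. Cells were plated at 1,500 per well and dosed for 5 hr, then read for luminescence 30 min after CellTiter-Glo addition.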

[6] = qHTS assay to identify small molecule antagonists of the retinoid-related orphan receptor gamma (ROR-gamma) signaling pathway - cell viability counter screen (AID 1159520); also: nearly all actives have a fitted effect of over 50% in size
Procedure, shortened: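 Tet-on ROR gamma CHO cells were given compounds for 2 hr, then doxycycline hyclate at 1 uM final, and incubated 16 hr at 37 C. Viability was measured as ATP content by CellTiter-Glo luminescence.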

[7] = qHTS assay to identify small molecule agonists of the AP-1 signaling pathway - cell viability counter screen (AID 1159525; calls by dose curve; also: nearly all actives have a fitted effect of over 55% in size)
Procedure, shortened: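 AP-1-bla ME-180 cells in Opti-MEM with 0.5% dialyzed FBS, compound exposure 5 h at 37 C in 15-point titration. Viability read in the same wells as ATP content by CellTiter-Glo luminescence, normalised to tetra-n-octylammonium bromide and DMSO controls.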

[8] = qHTS assay to identify small molecule agonists of the AP-1 signaling pathway (AID 1159526; calls by dose curve)
[9] = molecular target: Retinoic acid receptor RXR-alpha (Homo sapiens) (UniProt P19793); experiment: qHTS assay to identify small molecule agonists of the RXR signaling pathway (AID 1159527; calls by dose curve; also: nearly all actives have a fitted effect of over 35% in size; also: potency is read from the fitted curve at half-maximal effect)
Procedure, shortened: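 16 hr incubation of compound-treated RXR-alpha-UAS-bla HEK 293T cells (2% charcoal-stripped FBS, 37 C) preceded a 2 hr room-temperature LiveBLAzer FRET substrate step and blue/green fluorescence measurement.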

[10] = qHTS assay to identify small molecule agonists of the RXR signaling pathway - cell viability counter screen (AID 1159529)
Procedure, shortened: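 In this parallel viability measure, GeneBLAzer RXR-alpha HEK 293T cells (2% charcoal-stripped FBS) were given a 5 hr preincubation, treated with compounds 16 hr at 37 C, and read by CellTiter-Glo luminescence.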

[11] = qHTS assay to identify small molecule antagonists of the retinoid acid receptor (RAR) signaling pathway - cell viability counter screen (AID 1159551); also: nearly all actives have a fitted effect of over 35% in size
Procedure, shortened: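 Retinol-stimulated (1 uM final) C3RL4 cells, compound 6 h, 37 C; readout CellTiter-Glo luminescence (ATP) after 30 min RT incubation.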

[12] = qHTS assay to identify small molecule antagonists of the retinoic acid receptor (RAR) signaling pathway (AID 1159552; also: nearly all actives have a fitted effect of over 50% in size)
Procedure, shortened: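 C3RL4 RARE-luc cells, overnight plating; retinol 1 uM final added right after compound; 6 hr 37 C; luciferase read at 30 min RT.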

[13] = qHTS assay to identify small molecule agonists of the retinoic acid receptor (RAR) signaling pathway (AID 1159553); conditions: C3RL4 RARE luciferase reporter, agonist, 6 h; activation: at 73.3 µM (top of the series) unless noted; also: potency is read from the fitted curve at half-maximal effect
Procedure, shortened: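 Reporter readout comes from luciferase under RARE control in C3RL4 cells; compound exposure lasts 6 hr at 37 C in 5% CO2, and luminescence is recorded following a 30 min room-temperature incubation with reagent.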

[14] = molecular target: Nuclear receptor ROR-gamma (Homo sapiens) (UniProt P51449); experiment: qHTS assay to identify small molecule antagonists of the retinoid-related orphan receptor gamma (ROR-gamma) signaling pathway (AID 1159521; also: nearly all actives have a fitted effect of over 50% in size; also: potency is read from the fitted curve at half-maximal effect)
Procedure, shortened: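 Decreased RORE-driven luciferase luminescence indicates antagonism. Tet-on RORγ CHO cells received compound, then 1 uM final doxycycline 2 h later; signal read after 16 h incubation.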

[15] = qHTS assay to identify small molecule antagonists of the estrogen related receptor (ERR) signaling pathway (AID 1224819)
Procedure, shortened: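 Luminescence readout (One-Glo, 30 min, RT) of ERR cell line after 18 h compound exposure at 37 C; cells seeded 2,000/well, pre-incubated 6 h, compounds pinned from DMSO stocks.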

[16] = qHTS assay to identify small molecule agonists of the estrogen related receptor (ERR) signaling pathway (AID 1224820)
Procedure, shortened: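 Quantitative HTS of the LOPAC library used NTP ERR reporter cells treated 18 h at 37 C. Signal is luminescence after One-Glo addition and a 30 min room-temperature incubation.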

[17] = system: estrogen-related receptor alpha (ERRalpha) with PGC-1alpha coactivator, human; experiment: qHTS assay to identify small molecule antagonists of the estrogen related receptor signaling pathway with the pleiotropic PPARgamma coactivator (PGC) (AID 1224821; calls by dose curve)
Procedure, shortened: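 Quantitative HTS for antagonism: PGC/ERR cells received compounds after 6 h attachment and were incubated 18 h at 37 C, with luminescence (One-Glo) as the endpoint.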

[18] = qHTS assay to identify small molecule antagonists of the estrogen related receptor signaling pathway with the pleiotropic PPARgamma coactivator (PGC) cell viability counter screen (AID 1224822;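 also: potency is read from the fitted curve at half-maximal effect; viability read after 17.5 h compound exposure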)
Procedure, shortened: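 PGC/ERR cells were plated at 2,000 per well and allowed 6 h to settle before compound addition. Following 17.5 h at 37 C, CellTiter-Fluor reagent was added and fluorescence was read 30 min later.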

[19] = qHTS assay to identify small molecule agonists of the estrogen related receptor signaling pathway with the pleiotropic PPARgamma coactivator (PGC) (AID 1224823)
Procedure, shortened: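 Cell-based luciferase assay in the NTP-supplied PGC/ERR line, 2,000 cells/well; 18 h compound exposure at 37 C, luminescence after One-Glo.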

Chain of Retinoic acid receptor RXR-alpha (Homo sapiens) (P19793 whole entry, looked up): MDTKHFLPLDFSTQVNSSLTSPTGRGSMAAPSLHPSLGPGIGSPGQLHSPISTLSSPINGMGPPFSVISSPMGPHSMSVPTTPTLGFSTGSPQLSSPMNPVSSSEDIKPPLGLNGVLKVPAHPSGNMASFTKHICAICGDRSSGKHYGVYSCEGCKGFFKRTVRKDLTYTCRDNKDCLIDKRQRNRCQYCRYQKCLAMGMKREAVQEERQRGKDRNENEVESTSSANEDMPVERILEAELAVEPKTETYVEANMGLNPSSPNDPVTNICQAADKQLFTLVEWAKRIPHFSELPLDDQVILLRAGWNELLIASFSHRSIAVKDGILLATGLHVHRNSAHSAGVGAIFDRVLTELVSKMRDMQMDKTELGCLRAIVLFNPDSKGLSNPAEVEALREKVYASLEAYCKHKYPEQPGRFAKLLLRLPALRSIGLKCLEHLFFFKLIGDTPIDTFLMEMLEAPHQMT

Structure (SMILES) | Potency [1] | Potency [2] | Potency [3] | Potency [4] | Potency [5] | Potency [6] | Potency [7] | outcome [8] | Potency [9] | Potency [10] | Potency [11] | Potency [12] | Potency [13] | Potency [14] | Potency [15] | outcome [16] | Potency [17] | Potency [18] | outcome [19]
CCc1cccc(O)c1 | inactive | inactive | inactive | inactive | inactive | inactive | inactive | inactive | inactive | inactive |  |  |  |  |  |  |  |  | 
C[Si](C)(C)N[Si](C)(C)C | inactive | inactive | inactive | inactive | inactive | inactive | inactive | inactive | inactive | inactive | inactive | inactive | inactive |  |  |  |  |  | 
CC(O)CNCC(C)O (stereo not given) | inactive | inactive | inactive | inactive | inactive | inactive | inactive | inactive | inactive |  |  |  |  | inactive |  |  |  |  | 
CC(=O)OC(C)(C)C1CC=C(C)CC1 (stereo not given) | inactive | inactive | inactive | inactive | inactive | inactive | inactive | inactive | inactive | inactive | inactive | inactive | inactive |  |  |  |  |  | 
CC(=O)Nc1ccc(CC(=O)O)cc1 | inactive | inactive | inactive | inactive | inactive | inactive | inactive | inactive | inactive | inactive |  |  |  |  |  |  |  |  | 
CC(C)c1ccc(C(C)C)cc1 | inactive |  | inactive | inactive | inactive | inactive | inactive | inactive | inactive |  |  |  |  | inactive |  |  |  |  | 
CC(C)(C)NC[C@H](O)COc1nsnc1N1CCOCC1 | inactive | inactive | inactive | inactive | inactive | inactive | inactive | inactive | inactive |  | inactive |  |  | inactive |  |  |  |  | 
c1cnc2c(c1)ccc1cccnc12 | 1.97 µM (active) and 2.75 µM (active) and 436 nM (active) | 5.49 µM (active) and 7.76 µM (active) | inactive | inactive | inactive | inactive | inactive |  |  |  |  |  | 2.19 µM (active) and 9.69 µM (active) and 2.73 µM (active) | 1.95 µM (active) and 5.45 µM (active) and 6.11 µM (active) | 2.98 µM (active) | inactive | 2.03 µM (active) | 6.68 µM (active) | inactive
CC(C)(CO)CO | inactive | inactive | inactive | inactive | inactive | inactive | inactive | inactive | inactive | inactive | inactive |  |  |  |  |  |  |  | 
COC(=O)/C=C\C(=O)OC | inactive | inactive | inactive | inactive | inactive | inactive | inactive | inactive | inactive | inactive |  | inactive | inactive |  |  |  |  |  | 
Cc1ccccc1Cl | inactive | inactive | inactive | inactive | inactive | inactive | inactive | inactive | inactive |  |  |  |  |  |  |  |  |  | 
COCN(COC)c1nc(N(COC)COC)nc(N(COC)COC)n1 | inactive | inactive | inactive | inactive | inactive | inactive | inactive | inactive | inactive | inactive |  | inactive | inactive |  |  |  |  |  | 
COc1ccc2cc3[n+](cc2c1OC)CCc1cc2c(cc1-3)OCO2 | inactive |  | inactive | inactive | inactive | inactive | inactive | inactive |  |  | inactive | inactive | inactive | inactive |  |  |  |  | 
O=C1O[C@H]([C@H](O)CO)C(O)=C1O | inactive | inactive | inactive | inactive | inactive | inactive | inactive | inactive | inactive |  |  |  |  | inactive |  |  |  |  | 
C=C1C[C@]23C[C@@]1(O)CC[C@H]2[C@@]12C=C[C@H](O)[C@@](C)(C(=O)O1)[C@H]2[C@@H]3C(=O)O | inactive | inactive | inactive |  | inactive | inactive | inactive | inactive | inactive |  | inactive | inactive | inactive |  |  |  |  |  | 
CC(C)=CCC/C(C)=C/C=O | inactive |  | inactive |  | inactive | inactive | inactive | inactive | inactive |  |  | inactive | inactive | inactive |  |  |  |  | 
O=Cc1ccc(CO)o1 | inactive | inactive | inactive |  | inactive | inactive | inactive | inactive | inactive | inactive |  | inactive | inactive | inactive |  |  |  |  | 
OC[C@H]1O[C@@H](Oc2ccc(O)cc2)[C@H](O)[C@@H](O)[C@@H]1O | inactive | inactive | inactive |  | inactive | inactive | inactive | inactive | inactive | inactive | inactive | inactive | inactive |  |  |  |  |  | 
Nc1cccc(N)n1 | inactive |  | inactive |  | inactive | inactive | inactive | inactive | inactive | inactive |  | inactive | inactive |  |  |  |  |  | 
OB(O)O | inactive |  | inactive |  | inactive | inactive | inactive | inactive | 15.5 µM (active) | inactive | inactive | inactive | inactive |  |  |  |  |  | 
OCc1ccc(Cl)cc1Cl | inactive |  | inactive |  | inactive | inactive | inactive | inactive | inactive | inactive | inactive | inactive |  |  |  |  |  |  | 
COc1ccc(N)c(OC)c1 | inactive |  | inactive |  | inactive | inactive | inactive | inactive | inactive | inactive | inactive |  |  | inactive |  |  |  |  | 
NC(N)=S | inactive |  | inactive |  | inactive | inactive | inactive | inactive | inactive |  |  |  |  | inactive |  |  |  |  | 
OCCOCCOCCOCCOCCO | inactive |  | inactive |  | inactive | inactive | inactive | inactive | inactive | inactive |  | inactive | inactive | inactive |  |  |  |  | 
